This is an account of results in PubChem BioAssay (Tox21).

Experiment [1] can be described thus: qHTS assay to identify small molecule agonists of the hypoxia (HIF-1) signaling pathway (AID 1224846; active = well fitted activation curve with a large enough effect in the signal ratio in the repeat runs, not every such curve was filed as active; the % refers to the signal ratio). An outline of the steps:
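Reporter induction in HRE-bla ME-180 cells is taken as agonism: cells sit 5 hrs after plating, receive compounds or DMSO only, incubate 17 hrs at 37C under 5% CO2, and are loaded with CCF4-AM for beta-lactamase FRET measurement.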
In general terms: In qHTS, concentration-response curves come from the screen itself.

Experiment [2] can be described thus: qHTS assay to identify small molecule agonists of H2AX - cell viability counter screen (AID 1224847; calls by dose curve; note: nearly all actives have a fitted effect of over 30% in size; note: potency is the fitted concentration of half-maximal effect). The procedure, abridged: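 Cells plated first: CHO-K1, 1000 per well in 10% FBS medium, incubated overnight at 37C. Then 15-point compound titration added (final DMSO 0.76%) for 3 hr. Finally CellTiter-Glo added and luminescence read.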
A short description of experiment [3]: qHTS assay to identify small molecule antagonists of the estrogen related receptor (ERR) signaling pathway from Tox21 library (AID 1224848). Note: nearly all actives have a fitted effect of over 50% in size. Note: potency is the fitted concentration of half-maximal effect. The procedure, abridged: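 Luciferase luminescence (ONE-Glo, 30 min room temperature) was the read-out. Cells of the NTP-supplied ERR line, 2,000 per well, were given 6 h at 37 C before compound addition in DMSO and 18 h exposure at 37 C.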

Experiment [4] can be described thus: qHTS assay to identify small molecule agonists of the estrogen related receptor (ERR) signaling pathway from Tox21 library (AID 1224849; calls by dose curve; note: nearly all actives have a fitted effect of over 15% in size). The note with it: ERR reporter cell line, ONE-Glo luciferase, 18 h. The procedure, abridged:
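Tox21 compounds tested for ERR agonism in an NTP reporter cell line: 18 h treatment at 37 C, then ONE-Glo luminescence.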

Experiment [5] can be described thus: qHTS RealTime-Glo MT Cell Viability Assay in HepG2 cells - 24 hour (AID 1224867). Note: nearly all actives have a fitted effect of over 50% in size. The procedure, abridged: (§1)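 qHTS, HepG2, 600 cells/well, RealTime-Glo (NanoLuc + prosubstrate) added with cells; 5 h preincubation; DMSO compound addition; 37 C; luminescence at 0/8/16/24/32/40 h.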
A short description of experiment [6]: qHTS RealTime-Glo MT Cell Viability Assay in HEK293 cells - 32 hour (AID 1224868). Note: nearly all actives have a fitted effect of over 50% in size. Note: potency is the fitted concentration of half-maximal effect. The procedure, abridged: (§2)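 Assay medium contained NanoLuc luciferase plus cell-permeant prosubstrate, added with HEK293 cells at 600 cells/well. After 5 h at 37 C/5% CO2 compounds were added; plates stayed at 37 C for 40 h with serial luminescence reads.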
Experiment [7] in a line: A CellTox Green Cytotoxicity Assay to monitor cytotoxicity in HEK293 cells - 0 hour (AID 1224869). Note: nearly all actives have a fitted effect of over 50% in size. An outline of the steps: (§3)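 Tox21 screen in HEK293: membrane-impermeant cyanine dye fluoresces on binding dead-cell DNA; compound pinned 5 h post-seeding, plates held at 37 C, signal read repeatedly through 40 h.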
The nature of experiment [8]: qHTS RealTime-Glo MT Cell Viability Assay in HepG2 cells - 40 hour (AID 1224870). Note: nearly all actives have a fitted effect of over 50% in size. The procedure, abridged: (§4)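 Real-time viability: cells seeded at 600 per well together with NanoLuc and cell-permeant prosubstrate, compounds added after 5 h incubation. Luminescence tracked at 0, 8, 16, 24, 32 and 40 h of exposure.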
Experiment [9] can be described thus: A CellTox Green Cytotoxicity Assay to monitor cytotoxicity in HEK293 cells - 40 hour (AID 1224871). Note: nearly all actives have a fitted effect of over 45% in size. The procedure, abridged: as §3
Experiment [10] can be described thus: qHTS RealTime-Glo MT Cell Viability Assay in HEK293 cells - 16 hour (AID 1224872). Note: nearly all actives have a fitted effect of over 50% in size. Note: potency is the fitted concentration of half-maximal effect. An outline of the steps:
as §2

The nature of experiment [11]: qHTS RealTime-Glo MT Cell Viability Assay in HepG2 cells - 8 hour (AID 1224873). Note: nearly all actives have a fitted effect of over 55% in size. An outline of the steps: as §4
Experiment [12] in a line: A CellTox Green Cytotoxicity Assay to monitor cytotoxicity in HEK293 cells - 24 hour (AID 1224875). Note: nearly all actives have a fitted effect of over 45% in size. An outline of the steps:
as §3

The nature of experiment [13]: A CellTox Green Cytotoxicity Assay to monitor cytotoxicity in HepG2 cells - 16 hour (AID 1224876). Note: nearly all actives have a fitted effect of over 45% in size. The procedure, abridged: (§5)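 Measurements at 0, 8, 16, 24, 32 and 40 h of treatment captured CellTox Green fluorescence in HepG2 cells that had been co-plated with reagent and preincubated 5 h at 37 C/5% CO2.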
Experiment [14] in a line: A CellTox Green Cytotoxicity Assay to monitor cytotoxicity in HepG2 cells - 24 hour (AID 1224878). Note: nearly all actives have a fitted effect of over 45% in size. An outline of the steps:
as §5

A short description of experiment [15]: A CellTox Green Cytotoxicity Assay to monitor cytotoxicity in HepG2 cells - 40 hour (AID 1224879). Note: nearly all actives have a fitted effect of over 40% in size. An outline of the steps:
as §5

Experiment [16] can be described thus: qHTS RealTime-Glo MT Cell Viability Assay in HEK293 cells - 0 hour (AID 1224880). The procedure, abridged:
(§6)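 HEK293 + NanoLuc + prosubstrate, 600 cells/well; 5 h, 37 C/5% CO2; compound 23 nL in DMSO by pintool; 37 C; luminescence read at 0, 8, 16, 24, 32 and 40 h time points.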

The nature of experiment [17]: A CellTox Green Cytotoxicity Assay to monitor cytotoxicity in HEK293 cells - 32 hour (AID 1224881). Note: nearly all actives have a fitted effect of over 40% in size. An outline of the steps:
as §3

Experiment [18] is described as follows: A CellTox Green Cytotoxicity Assay to monitor cytotoxicity in HepG2 cells - 0 hour (AID 1224882). Note: nearly all actives have a fitted effect of over 35% in size. The procedure, abridged: as §5
The nature of experiment [19]: qHTS RealTime-Glo MT Cell Viability Assay in HepG2 cells - 32 hour (AID 1224877). Note: nearly all actives have a fitted effect of over 55% in size. The procedure, abridged: as §1
Experiment [20] is described as follows: qHTS RealTime-Glo MT Cell Viability Assay in HEK293 cells - 40 hour (AID 1224874). Note: nearly all actives have a fitted effect of over 50% in size. Note: potency is the fitted concentration of half-maximal effect. The note with it: RealTime-Glo luminescence; max response: hits give low values. The procedure, abridged: as §6
[21] abbreviates: at 92.4 µM (top of the series) unless noted.

The structures appear in SMILES notation. Several values for one entry are separate records, joined by “and”; a condition that tells them apart may be missing. Equal entries are not always repeated. Values without a mark were called inactive. Inconclusive results are not listed. The source holds several records for some structures; these can differ, active in one and inactive in another. Activity calls are given as the source filed them. Unless noted, calls come from the whole dose curve; as a rule, active = well fitted curve in the direction sought with a large enough effect in the repeat runs; inconclusive = weak or mixed curves; inactive = no such curve, though single readings can be large; an effect the other way counts as inactive or inconclusive.
% is set by controls: 0 for no effect and ±100 for the full control effect.

On to `CC(C)(COCC1CO1)COCC1CO1` (stereo not given), for which, in [1], the compound was classed as inactive. The Potency result in [2], in experiment [3], in [5], in experiment [6], in experiment [7] and in [8] was “inactive” each time. The Potency result in [9], in [10], in experiment [11], in experiment [12], in experiment [13] and in [14] was “inactive” each time. Also, the Potency entry in [15], in experiment [16], in experiment [17] and in experiment [18] was “inactive” throughout. Further, the activity change, positive = activation in [4] (setting [21]) was -8.81%.

For the compound `CCOCCOC(C)=O`, the call in experiment [1] was inactive. The Potency result in [2], in experiment [3], in experiment [5], in experiment [6], in experiment [7] and in experiment [8] was “inactive” each time. The Potency result in experiment [9], in [10], in experiment [11], in [12], in experiment [13] and in experiment [19] was “inactive” each time. Also, the Potency entry in [14], in experiment [15], in [16] and in experiment [18] was “inactive” throughout.

`CCc1cc(C)cc(CC)c1-c1c(OC(=O)C(C)(C)C)n2n(c1=O)CCOCC2`: the outcome in [1] was inactive. The Potency entry in experiment [2], in experiment [3], in experiment [5], in experiment [6], in [7] and in [8] was “inactive” in each case. Besides, the Potency result in experiment [9], in experiment [10], in experiment [11], in experiment [12], in experiment [13] and in [19] was “inactive” in each case. In addition, the Potency entry in experiment [14], in experiment [15], in experiment [16], in experiment [17] and in [18] was “inactive” each time. The activity change, positive = activation in [4] (setting [21]) was -10%. In addition, the max response in experiment [20] was -25.1%.

Turning to `COc1ccc(N)cc1N`, in experiment [1], the compound was classed as inactive. In addition, the Potency in experiment [2] was 41.4 µM (active) and 54.4 µM (active); in experiment [3], 63.1 µM (active) and 14.7 µM (active); in [6], 45 µM (active); in [10], 35.8 µM (active); in experiment [20] it was 50.5 µM (active). The figures for the activity change, positive = activation in experiment [4] (at 42.5 µM (top of the series)) and in experiment [4] (at 92.4 µM (top of the series)) were -34.8% and -69.2%, respectively. For the same compound, the Potency result in [5], in experiment [7], in [8], in [9], in experiment [11] and in [12] was “inactive” in each case. Further, the Potency entry in experiment [13], in experiment [19], in experiment [14], in experiment [15], in experiment [16] and in [17] was “inactive” in each case. Besides, the max response in experiment [20] is -27.7%.

On to `COCC(=O)N(c1c(C)cccc1C)[C@H](C)C(=O)OC`, for which the compound was called inactive in [1]. For the same compound, the Potency result in experiment [2], in [3], in [5], in experiment [6], in [7] and in experiment [8] was “inactive” each time. Besides, the Potency entry in [9], in [10], in experiment [11], in [12], in experiment [13] and in [19] was “inactive” throughout. The Potency entry in experiment [14], in [15], in experiment [16] and in [17] was “inactive” each time. Further, the activity change, positive = activation in experiment [4] (setting [21]) was -2.81%. In experiment [20], the max response was -0.139%.

In the case of `C[As+](C)(C)CC(=O)[O-]`, the compound was called inactive in experiment [1]. Besides, the Potency entry in [2], in experiment [3], in [5], in [6], in [7] and in experiment [8] was “inactive” each time. Further, the Potency result in experiment [9], in experiment [10], in experiment [11], in experiment [12], in experiment [13] and in experiment [19] was “inactive” in each case. Also, the Potency result in experiment [14], in experiment [15], in experiment [16], in experiment [17] and in [18] was “inactive” throughout. Also, the activity change, positive = activation in experiment [4] (setting [21]) was 5.87%. Besides, in experiment [20], the max response was -9.67%.
